Screens from PubChem BioAssay.
The list is not random: actives were taken first. Their share in the collection is about 0.99%.
BLM helicase inh-1 – qHTS Assay for Inhibitors of Bloom's syndrome helicase (BLM); Potency, µM (series often up to 56.1 µM), for inactives: top-dose activity change, negative = inhibition, most hits filed as inhibitors; RecQ-like DNA helicase BLM (Homo sapiens), P54132; 350,000 compounds, 0.2% hits; AID 2528, 2010; recombinant BLM DNA unwinding, fluorescence dequenching;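 further: plate controls were vehicle for no effect and no enzyme for full effect; nearly all actives have a fitted effect of over 35% in size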
FEN1 inhibitor – qHTS Assay for the Inhibitors of Human Flap endonuclease 1 (FEN1); P39748; Recombinant FEN1 flap cleavage, fluorescence, 15 min; Potency, µM (titrated, usually from 114 µM), without a hit: top-dose activity change, negative = inhibition, most hits filed as inhibitors; 390,000 compounds, 0.35% hits; AID 588795, 2011; further: on the % scale 0 is the no-effect control and ±100 the full control effect; nearly all actives have a fitted effect of over 65% in size
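Reaction started by adding substrate (50 nM final) to 10 nM enzyme after 15 min room-temperature compound preincubation. Reads at 0 and 15 min, with data normalized and fitted to a four-parameter Hill equation.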
L3MBTL1 block – qHTS Assay for the Inhibitors of L3MBTL1; AlphaScreen L3MBTL1–H3K9me1 peptide binding; Potency, µM (highest dose often 57.1 µM), for inactives: at the top dose activity, negative = inhibition, most hits filed as inhibitors; 230,000 compounds, 0.66% hits; AID 485360, 2010; further: on the % scale 0 is the no-effect control and ±100 the full control effect; nearly all actives have a fitted effect of over 60% in size
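AlphaScreen proximity signal between nickel-chelate acceptor and streptavidin donor beads (final 10 ug/mL) reports binding of 50 nM L3MBTL1 to 75 nM biotin-H3 K9me1 peptide; complex incubated with compounds 30 min at room temperature; cefsulodin titration as control.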
WRN helicase inh-1 – qHTS for Inhibitors of WRN Helicase; 360,000 compounds, 0.46% hits; WRN helicase unwinding, fluorescent forked duplex, kinetic; Bifunctional 3'-5' exonuclease/ATP-dependent helicase WRN (Homo sapiens), Q14191; Potency, µM (doses to about 114 µM), for the others: at the top dose activity change, negative = inhibition, hits mostly inhibitors; further: on the % scale 0 is the no-effect control and ±100 the full control effect; nearly all actives have a fitted effect of over 55% in size
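Screening of the MLSMR collection measured strand separation of a quenched forked DNA duplex (100 nM) by 20 nM WRN with 2 mM ATP, all final. Compounds were preincubated with enzyme 15 min at room temperature.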
RECQ1 inh-1 – qHTS Assay for Inhibitors of RecQ-Like Dna Helicase 1 (RECQ1). ATP-dependent DNA helicase Q1 (Homo sapiens), P46063. RECQ1 DNA unwinding, red fluorescence kinetic read. Potency, µM (series often up to 57.3 µM), for inactives: at the top dose activity, negative = inhibition, usual class: inhibitors. 240,000 compounds, 0.54% hits;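 further: plate controls were vehicle for no effect and no enzyme for full effect; nearly all actives have a fitted effect of over 30% in size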
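50 nM RECQ1T1 preincubated 15 min with compound in Tris pH 8.0 buffer with MgCl2, DTT, Tween-20 and 2.5 ug/ml poly(dI-dC); started with 200 nM TAMRA/BHQ-2 forked duplex and 2 mM ATP. Unwinding read as fluorescence (525/598 nm), two reads 2 h apart.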
BLM inh – qHTS Confirmation Assay for Inhibitors of Bloom's syndrome helicase (BLM) | shares compounds with BLM helicase inh-1 | BLM DNA unwinding, fluorescence quenching, biochemical | Potency, µM, inactives show max response, negative = inhibition, usual class: inhibitors | 220 compounds, 40% hits | AID 2585, 2010;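 further: strand separation dequenches TAMRA so unwinding raises red fluorescence; series mostly up to about 69 µM; on the % scale 0 is the no-effect control and ±100 the full control effect; nearly all actives have a fitted effect of over 45% in size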
RECQ1 conf – Confirmation qHTS Assay for Inhibitors of RecQ-Like Dna Helicase 1 (RECQ1); shares compounds with RECQ1 inh-1; RECQ1 helicase DNA unwinding, fluorescence; Potency, µM (doses to about 229 µM), without a hit: at the top dose activity change, negative = inhibition, usual class: inhibitors; 610 compounds, 28% hits; AID 2708, 2010; further: on the % scale 0 is the no-effect control and ±100 the full control effect; nearly all actives have a fitted effect of over 45% in size
RECQ1 ADP FP – Counterscreen for RECQ1 Inhibitors: ADP Fluorescence Polarization Displacement Assay; ADP fluorescence polarization displacement counterscreen; AID 2711, 2010; Potency, µM (doses to about 228 µM), inactives show at the top dose activity change, negative = inhibition, actives largely listed as inhibitors; shares compounds with RECQ1 inh-1; 530 compounds, 27% hits; further: on the % scale 0 is the no-effect control and ±100 the full control effect; nearly all actives have a fitted effect of over 45% in size
RECQ1 inh-2 – Confirmation qHTS Assay for Inhibitors of RecQ-Like Dna Helicase 1 (RECQ1) - Round 2 Cherry Picks | Potency, µM (highest dose often 119 µM), without a hit: at the highest dose activity, negative = inhibition, hits mostly inhibitors | 1,100 compounds, 15% hits | recombinant RECQ1 DNA unwinding, red fluorescence | shares compounds with RECQ1 inh-1; further: on the % scale 0 is the no-effect control and ±100 the full control effect; nearly all actives have a fitted effect of over 50% in size
WRN helicase inh-2 – qHTS for Inhibitors of WRN Helicase: Confirmatory Assay for Cherry-picked Compounds; shares compounds with WRN helicase inh-1; 610 compounds, 63% hits; Potency, µM (top dose mostly 57.1 µM), for the others: at the highest dose activity, negative = inhibition, usual class: inhibitors; WRN helicase DNA unwinding, fluorescence kinetic; further: nearly all actives have a fitted effect of over 65% in size
TO DNA binding – qHTS for Inhibitors of WRN Helicase: Thiazole Orange DNA Binding Counterscreen. shares compounds with WRN helicase inh-1. thiazole orange DNA binding displacement, fluorescence. Potency, µM (doses to about 57.1 µM), inactives show at the highest dose activity change, negative = inhibition, usual class: inhibitors. 610 compounds, 10% hits;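 further: drop in dye fluorescence marks compound binding to DNA; on the % scale 0 is the no-effect control and ±100 the full control effect; nearly all actives have a fitted effect of over 60% in size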
BLM helicase inh-2 – qHTS for Inhibitors of WRN Helicase: BLM Helicase Counterscreen for WRN Inhibitors | shares compounds with WRN helicase inh-1 | Recombinant BLM helicase DNA unwinding, red fluorescence | Potency, µM (series often up to 57.1 µM), for inactives: at the highest dose activity change, negative = inhibition, usual class: inhibitors | 610 compounds, 60% hits | AID 720503, 2013; further: nearly all actives have a fitted effect of over 60% in size
An asterisk follows results filed as active; i = inactive; ? = inconclusive; nt = no result given; [ ] = dose if it differs, or a comment. The call rests on the fitted dose curve; in most records, active means well fitted curve in the direction sought with a large enough effect; inconclusive means small, poorly fitted or top-dose-only effect, or another doubt; inactive means no such curve, though single readings can be large; an effect the other way counts as inactive or inconclusive. Potency means the concentration at half of the fitted maximal effect.

SMILES | BLM helicase inh-1 | FEN1 inhibitor | L3MBTL1 block | WRN helicase inh-1 | RECQ1 inh-1 | BLM inh | RECQ1 conf | RECQ1 ADP FP | WRN helicase inh-2 | TO DNA binding | BLM helicase inh-2 | others
Cc1noc(C)c1COc1ccc(C(=O)NCc2ccccn2)cc1 | -1% | 0% | nt | 0% | 0% | nt | 4% | ? | nt | nt | nt
COc1ccccc1CNC(=O)c1cc2c(=O)[nH]c3ccccc3c2n1C | -22% | nt | -23% | nt | -1% | nt | nt | nt | nt | nt | nt
S=C(Nc1ccc2nsnc2c1)N1CCCC1 | 7.9µM* | 7% | 25% | -25% | ? | ? | nt | nt | nt | nt | nt | RECQ1 inh-2=12%
Cc1c(O)ccc(/C=N/Nc2nc(-c3cccnc3)nc3ccccc23)c1O | ? | ? | -15% | ? | 20µM* | 24µM* | ? | 27%[91.9 µM] | ? | 27µM* | ?
O=[N+]([O-])c1ccc(O)c(C=Nc2ccc3nc(-c4ccccc4)[nH]c3c2)c1 | -15% | -21% | 2% | -32% | -26% | nt | nt | nt | nt | nt | nt
COc1ccc(NC(=O)/C(Cl)=C(/Cl)S(=O)Cc2ccc(Cl)cc2)cn1 (centres undefined) | -17% | -4% | -14% | 22µM* | 35µM* | nt | nt | nt | nt | nt | nt | RECQ1 inh-2=-33%
Cc1cc2ccccc2n1CCNC(=O)c1ccc(S(=O)(=O)N2CCCCC2)cc1 | -29% | -9% | -8% | -14% | 28µM* | nt | nt | nt | nt | nt | nt | RECQ1 inh-2=79µM*
C=CCc1ccccc1OCCSc1nc(-c2ccc(C(C)(C)C)cc2)nc2cc(=O)[nH]n12 | -21% | ? | nt | nt | nt | nt | nt | nt | nt | nt | nt
